# Source: PubChem BioAssay
# Compounds with a hit are over-represented: about 27% of the library has one in this group of screens.
# CYP2C19 act = increases human CYP2C19 enzyme activity | recombinant CYP2C19, luciferin-H EGE luminescence; hits give high values; 0 = fully inhibited enzyme, 1 = untreated enzyme | activation factor at 5 µM | 96,000 tested, under 10 active;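 active = activation factor of at least 2 at 5 µM in the primary screen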
# CYP2C9 inhib = blocks human cytochrome P450 2C9; CYP2C9 Supersomes, luciferin-H conversion, luminescence; inhibition, % at 5 µM; actives 20% (n = 96,000); AID 777;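 active = blocking of liver enzyme CYP2C9 beyond about 50% at 5 µM, limit read from the data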
# Target sequence (P11712 whole entry, looked up): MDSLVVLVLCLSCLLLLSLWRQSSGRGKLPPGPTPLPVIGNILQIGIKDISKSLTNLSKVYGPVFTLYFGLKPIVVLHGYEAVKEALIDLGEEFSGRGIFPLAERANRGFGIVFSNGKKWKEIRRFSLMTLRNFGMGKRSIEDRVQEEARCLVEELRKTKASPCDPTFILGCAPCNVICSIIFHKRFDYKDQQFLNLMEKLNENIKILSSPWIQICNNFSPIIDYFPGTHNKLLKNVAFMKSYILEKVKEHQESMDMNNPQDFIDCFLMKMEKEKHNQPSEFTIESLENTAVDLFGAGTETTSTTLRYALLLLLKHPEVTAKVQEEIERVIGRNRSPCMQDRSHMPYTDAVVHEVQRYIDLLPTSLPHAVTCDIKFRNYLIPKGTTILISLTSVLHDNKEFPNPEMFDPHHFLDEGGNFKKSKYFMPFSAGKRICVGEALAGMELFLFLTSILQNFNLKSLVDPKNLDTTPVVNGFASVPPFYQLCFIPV
# Cav32 inh = human Cav3.2 channel inhibition, primary screen. B-score at 10 µM. Cav3.2-expressing cells, Fluo-4 calcium fluorescence FDSS; hits give low values. actives 4% (n = 100,000). O95180;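 active = single-dose well whose peak fluorescence ratio is a statistical outlier from its plate by either plate-standardised score or position-corrected B-score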
# CYP2C9 activ = activators of human CYP2C9; P11712; recombinant CYP2C9, luciferin-H conversion, luminescence; hits give high values; factor 1 = untreated enzyme, 0 = blocked; activation factor at 5 µM; actives 1.4% (n = 96,000);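 active = activation factor of 2 or more for CYP2C9 at a 5 µM dose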
# CYP2C19 inh = blocks human cytochrome P450 2C19; P33261; CYP2C19 Supersomes, luciferin-H EGE luminescence, 30 min; actives 21% (n = 96,000); inhibition, % at 5 µM;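 active = CYP2C19 inhibition above a set limit at 5 µM in the primary screen, cut at about 50% in these data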
# A number is an active result; - = inactive; . = no result shown.
SMILES,CYP2C19 act,CYP2C9 inhib,Cav32 inh,CYP2C9 activ,CYP2C19 inh
Cc1ccc(N2C(=O)[C@@H]3[C@H](C2=O)C2c4ccccc4C=CN2[C@@H]3C(=O)c2ccco2)cc1 (stereo not given in full),-,-,-,-,-
CCOC(=O)C1CCCN(C(=O)COc2ccccc2O)C1 (stereo not given),-,-,-,-,-
CCOC(=O)c1cnc(NCc2ccccc2)nc1C,-,62,-,-,51
COCCNC(=O)c1ccccc1NC(=O)c1ccccc1N(C)S(=O)(=O)c1ccc(C)cc1,-,95,.,-,84
O=C1CSC(c2ccc3c(c2)OCO3)N1c1ccc(Oc2ccccc2)cc1 (stereo not given),-,60,-,-,-
COCCn1c(SCc2ccc(C(=O)OC)o2)nnc1-c1c[nH]c2ccccc12,-,68,-,-,74
Cc1cc(Cl)cc(Cl)c1OCC(=O)NCc1ccco1,-,-,-,-,-
COC(=O)C1C(C(C)C)N(c2ccccc2)OC1(C)O (stereo not given),-,-,-,-,56
Cc1c(C(=O)NCc2cccnc2)oc2c1C(=O)CC(C)(C)C2,-,56.4,-,-,80.3
O=C(CCc1nc2ccccc2s1)N1CCN(S(=O)(=O)c2cccs2)CC1,-,58.7,-,-,70.2
O=C(Cc1ccc(Br)cc1)N1CCCCCC1,-,-,-,-,53
Cc1onc(-c2ccccc2)c1C(=O)NCc1ccccn1,-,-,-,-,-
CC(=O)Nc1ccc(Sc2ncccc2C(=O)Nc2ccc(F)cc2)cn1,-,-,-,-,-
CCOC(=O)c1nnc2c(Br)c(-c3ccccc3)nn2c1C,.,.,-,.,.
CCOC(=O)CSc1nnnn1-c1cc(OC)ccc1OC,-,64.9,-,-,71.3
CCOc1ccc(-n2c(C)nnc2SCC(=O)N(CC)CC)cc1,-,-,-,-,-
COc1ccc(CNC(=O)c2ccc(Br)o2)cc1,.,.,-,.,.
CCOC(=O)N1CCN(C(=O)/C(=C/c2ccc(OC)cc2)NC(=O)c2ccccc2)CC1,-,77,-,-,72
O=S(=O)(NCCO)c1cccc2cccnc12,-,-,-,-,-
CCn1c(N2CCN(CC(=O)c3c[nH]c4ccccc34)CC2)nc2c1c(=O)[nH]c(=O)n2C,-,54,-,-,-
Cc1ccc(-c2nnc(SCC#CCOC(=O)c3cccs3)o2)cc1,-,-,-,-,-
CCCC(C)NC(=O)c1nc(-c2ccccc2)n(-c2ccccc2)n1 (stereo not given),-,86,-4.9,-,-
CN1CSC2=C(C#N)C(c3cccc(OCc4ccccc4)c3)CC(=O)N2C1 (stereo not given),-,84,-,-,-
COc1ccccc1NC(=O)C1CCCN(S(=O)(=O)c2cnc[nH]2)C1 (stereo not given),-,61.4,-,-,61.9
CCOC(=O)C1CCCN(c2c(Nc3cc(C)cc(C)c3)c(=O)c2=O)C1 (stereo not given),-,-,-,-,-
SMILES,CYP2C19 act,CYP2C9 inhib,Cav32 inh,CYP2C9 activ,CYP2C19 inh
CCN(CC)c1ccc(-c2nc3cnccc3n2C)cc1,-,92,-,-,90
O=C1CC(c2ccccc2)CC(O)=C1C=NCc1ccc(Cl)cc1 (stereo not given),-,-,-,-,-
CN(C)c1ccnc(-n2cccc2/C=N/OCc2ccccc2)c1C#N,-,-,-,-,95.8
COc1cccc(N2CCN(C3CC(=O)N(c4ccc(C)c(Cl)c4)C3=O)CC2)c1 (stereo not given),-,-,-,-,-
CCOc1ccc(CC2S/C(=N/c3ccccn3)NC2=O)cc1 (stereo not given),-,-,-,-,72
Cc1cc(C)c2nc(SCC(=O)N3CCCCC3)c(C#N)cc2c1,-,-,.,-,-
CC1(C)Oc2ccc(C(=O)N3CCc4ccccc43)cc2N(CC(=O)N2CCCC2)C1=O,-,-,-,-,-
O=[N+]([O-])c1cccc(C(=Nc2ccccc2Cl)NO)c1,-,61.7,.,-,87.4
CCN(CCCNC(=O)c1[nH]c(C)c(C(C)=O)c1C)c1cccc(C)c1,-,-,-,-,53
O=C(COC(=O)c1ccc(S(=O)(=O)NCc2ccco2)cc1)NCCC1=CCCCC1,-,-,.,-,-
O=C1Nc2ccc(Cl)cc2[C@@](C#CC2CC2)(C(F)(F)F)O1,.,.,-5.2,.,.
COc1ccc(N2CCN(c3ncccn3)CC2)cc1,-,-,-,-,92
N#Cc1c(N)nc2c(c1-c1cccc(O)c1)CCCCCC2,-,54.3,.,-,-
COC(=O)[C@@H]1CCCN1C(=O)[C@@H](NC(=O)OC(C)(C)C)C(C)C,.,.,-,.,.
Cc1nnc(NC(=O)C2CCCN(c3ncccn3)C2)s1 (stereo not given),-,-,-,-,-
COc1ccc(-c2nnc(SC(C)C(=O)Nc3nccs3)n2Cc2ccccc2)cc1OC (stereo not given),-,56,-,-,-
O=C1NC2(CCCCCC2)Cc2ccccc21,-,-,-,-,-
CCN(CC)C(=O)Cn1nc(-c2ccccc2O)nc1SCC(=O)Nc1ccc(OC)cc1,-,69,-,-,-
COc1ccc(NC(=O)c2ccccc2O)c(OC)c1,-,53.3,-,-,60.5
S=C(NCc1ccco1)Nc1cccc(Cl)c1,-,-,-,-,-
CC(=O)N1c2c(cc(Br)cc2S(=O)(=O)NCc2ccc3c(c2)OCO3)CC1C (stereo not given),-,-,-,-,86
Cc1ccc2cc(CN(Cc3ccco3)C(=O)C3CCCCC3)c(=O)[nH]c2c1C,-,-,-,-,-
Cc1ccc(N2CC(C(=O)Nc3ccccc3C(=O)NC3CCCCC3)CC2=O)cc1C (stereo not given),.,.,-,.,.
COc1ccc(OC)c(S(=O)(=O)n2cccn2)c1,-,-,-,-,-
COCCCN(C(=O)c1ccco1)c1nc(-c2cc(OC)ccc2OC)cs1,-,75.7,-,-,-
SMILES,CYP2C19 act,CYP2C9 inhib,Cav32 inh,CYP2C9 activ,CYP2C19 inh
CC(=O)c1c(C)oc2ccc(O)c(CN3CCOCC3)c12,-,-,-,-,-
CCCS(=O)(=O)N1CCN(Cc2ccccc2OCC)CC1,-,-,-,-,75.1
Cc1nnc(SCc2ccc(Cl)cc2)n1CC1CCCO1 (stereo not given),-,-,-,-,-
COCCN1CN=C(Nc2nc3ccccc3s2)NC1,-,-,-,-,-
CC(=O)Nc1ccccc1C(=O)N1CC2(C)CC1CC(C)(C)C2 (stereo not given),-,-,-,-,-
COc1cc(C(=O)N2CCCN(c3nc4cc(C)ccc4cc3C#N)CC2)cc(OC)c1OC,-,-,-,-,-
CC1(c2ccccc2)NC(=O)N(CCOc2ccccc2)C1=O (stereo not given),-,-,-,-,65.1
CCCn1cnc2c(cnn2-c2ccc(F)cc2)c1=O,.,.,-,.,.
